In PubChem BioAssay AID504534 (National Center for Advancing Translational Sciences (NCATS), 2011):
Records with an inconclusive call do not appear. Entries that show only a call come without a potency. Active and inactive are the calls of the source. Calls come from the whole dose curve; as a rule, active = well fitted curve in the direction sought with a large enough effect; inconclusive = small, poorly fitted or top-dose-only effect, or another doubt; inactive = no such curve, though single readings can be large or run the other way.

Experiment: Secondary Assay for Inhibitors of Human Cdc-like kinase 4 (Clk4): HEK-293 Cell Viability Assay;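 note: cytotoxic hits lower the ATP light signal so activity reflects loss of viability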
Conditions: HEK-293 viability, ATP luminescence (CellTiter-Glo), 24/48 h; series mostly up to 46.1 µM
Experimental: NIH Molecular Libraries Probe Production Centers Network [MLPCN] NIH Chemical Genomics Center [NCGC] MLPCN Grant: 1R03MH084827-01 Assay Submitter (PI): Tom Misteli NCGC Assay Overview: Cytotoxicity of the active compounds in the Clk4 screens was assessed using the CellTiter-Glo Luminescent Cell Viability Assay kit (Promega, USA) in the HEK-293 (ATCC) cell line. CellTiter-Glo measures the intracellular ATP present in metabolically active cells using Ultra-Glo as the luciferase to detect ATP levels. In brief, the luciferase in the buffer catalyzes the oxidation of luciferin to oxyluciferin and light which is dependent on ATP. […] Wells treated with various concentrations of cycloheximide (Sigma) and DMSO, and wells with media alone were used as positive and negative controls, respectively. […] [1] http://www.promega.com/tbs/tb288/tb288.pdf
NCGC Assay Protocol Summary: HEK-293 cells were grown in a flask up to 80% confluence. Cells were trypsinized, washed, and resuspended in MEM Eagle + 10% FBS + 1% pen-strep media at a concentration of 120 cells/uL. Five uL/well of cell solution was dispensed into a 1536-well assay plates (Greiner, solid white medium-binding plates) with Aurora Discovery BioRAPTR Flying Reagent Dispenser (FRD; Beckton-Dickenson). Cells were pre-incubated at 37 degree Celsius, 5% CO2 for four hours. Compound and control solutions (23nL) were then transferred to the assay plate using the Kalypsys 1536-pin tool. Assay plates were re- incubated at 37 degree Celsius, 5% CO2. After 24 or 48 hours, five uL of CellTiter Glo detection reagent was added. Luminescence signal was read with Perkin Elmer ViewLux plate reader after 30 min room temperature incubation.
Potency is the fitted concentration of half-maximal effect.

SMILES	Potency
CN(Cc1cncn1C)c1ncnc2ccc(-c3ccc4c(c3)OCO4)cc12	inactive
O=C(O)c1ccc(-c2ccc3ncnc(N4CCOCC4)c3c2)o1	inactive
c1nc(NCc2ccc3c(c2)OCO3)c2cc(-c3ccoc3)ccc2n1	inactive
c1coc(-c2ccc3ncnc(NCc4cccs4)c3c2)c1	inactive
Cc1nc(CNc2ncnc3ccc(-c4ccc5c(c4)OCO5)cc23)cs1	inactive
Cc1nc(CNc2ncnc3ccc(-c4sc(C)nc4C)cc23)cs1	inactive
Fc1cccc(CNc2ncnc3ccc(-c4cccc(Cl)c4)cc23)c1	inactive
CCCNc1ncnc2ccc(-c3ccc4c(c3)OCO4)cc12	inactive
Clc1cccc(-c2ccc3ncnc(NCc4ccc5c(c4)OCO5)c3c2)c1	inactive
CCN(Cc1sccc1C)c1ncnc2ccc(-c3ccc4c(c3)OCO4)cc12	inactive
CN1CCN(c2ncc3nc(-c4cn(C)c5ccccc45)c(=O)n(Cc4cccs4)c3n2)CC1	8.88 µM (active)
CCNC(=O)c1ccc(-c2ccc3ncnc(NCCc4cnc[nH]4)c3c2)o1	inactive
Cn1ccc2cc(-c3ccc4ncnc(NCc5cccc(F)c5)c4c3)ccc21	inactive
Cc1ccc(CNc2ncnc3ccc(-c4ccc(C(=O)O)o4)cc23)o1	inactive
c1nc(NCc2ccc3c(c2)OCO3)c2cc(-c3ccc4c(c3)OCCO4)ccc2n1	inactive
CC(Nc1ncnc2ccc(-c3ccc4c(c3)OCO4)cc12)c1ccco1 (stereo not given)	inactive
c1coc(CNc2ncnc3ccc(-c4ccc5c(c4)OCO5)cc23)c1	inactive
CN1CCCC1CCNc1ncnc2ccc(-c3ccc4c(c3)OCO4)cc12 (stereo not given)	inactive
Cc1ccc(CN(C)c2ncnc3ccc(-c4ccc(C(=O)O)o4)cc23)o1	inactive
Cc1cccc(CNc2ncnc3ccc(-c4ccccc4Cl)cc23)c1	inactive

SMILES	Potency
CCOC(=O)c1ccc(-c2ccc3ncnc(NCc4ncc[nH]4)c3c2)o1	inactive
c1nc(N2CCC(N3CCCC3)CC2)c2cc(-c3ccc4c(c3)OCO4)ccc2n1	inactive
c1nc(NCC2CCCC2)c2cc(-c3ccc4c(c3)OCO4)ccc2n1	inactive
c1nc(NCC2CCOC2)c2cc(-c3ccc4c(c3)OCO4)ccc2n1 (stereo not given)	inactive
Cc1nc(C(C)N(C)c2ncnc3ccc(-c4ccc5c(c4)OCO5)cc23)cs1 (stereo not given)	inactive
COc1cccc(-c2ccc3ncnc(NCc4ccc5c(c4)OCO5)c3c2)c1	inactive
c1coc(CCNc2ncnc3ccc(-c4ccc5c(c4)OCO5)cc23)c1	inactive
c1cncc(CNc2ncnc3ccc(-c4ccoc4)cc23)c1	inactive
Cc1cccc(CNc2ncnc3ccc(-c4ccc5c(c4)OCCO5)cc23)c1	inactive
c1cncc(CNc2ncnc3ccc(-c4ccc5c(c4)OCCO5)cc23)c1	inactive
O=Cc1ccc(-c2ccc3ncnc(NCc4cccs4)c3c2)o1	inactive
Cc1cccc(CNc2ncnc3ccc(-c4cccnc4)cc23)c1	inactive
CCNC(=O)c1ccc(-c2ccc3ncnc(NCc4nccs4)c3c2)o1	inactive
Clc1cccc(-c2ccc3ncnc(NCc4cccs4)c3c2)c1	inactive
Cc1cccc(CNc2ncnc3ccc(-c4cccc(C)c4)cc23)c1	inactive
Cc1occc1-c1ccc2ncnc(NCCc3cnc[nH]3)c2c1	inactive
O=C(O)c1ccc(-c2ccc3ncnc(NCc4nccs4)c3c2)o1	inactive
CCOC(=O)c1ccoc1-c1ccc2ncnc(NCc3csc(C)n3)c2c1	inactive
Cc1ccc(CNc2ncnc3ccc(-c4ccoc4)cc23)o1	inactive
Cc1cccc(-c2ccc3ncnc(NCc4cccc(F)c4)c3c2)c1	inactive
